From PubChem BioAssay
For part of these data: Measured potencies and affinities stand elsewhere. Active and inactive are the calls of the source. Unless noted, no rule for the calls is given here.

How the values were obtained:
[1] = biological target: Calcium-dependent protein kinase 1 (Plasmodium falciparum (isolate 3D7)) (UniProt P62344); assay: PfCDPK1 kinase inhibitors, biochemical, TCAMS library (AID 1159585; cut-off not given, nearly all actives have IC50 up to about 0.98 µM;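 also: inhibitors leave more ATP so luminescence rises with inhibition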); conditions: recombinant PfCDPK1, Kinase-Glo ATP depletion luminescence
Chain of Calcium-dependent protein kinase 1 (Plasmodium falciparum (isolate 3D7)) (P62344 whole entry, looked up): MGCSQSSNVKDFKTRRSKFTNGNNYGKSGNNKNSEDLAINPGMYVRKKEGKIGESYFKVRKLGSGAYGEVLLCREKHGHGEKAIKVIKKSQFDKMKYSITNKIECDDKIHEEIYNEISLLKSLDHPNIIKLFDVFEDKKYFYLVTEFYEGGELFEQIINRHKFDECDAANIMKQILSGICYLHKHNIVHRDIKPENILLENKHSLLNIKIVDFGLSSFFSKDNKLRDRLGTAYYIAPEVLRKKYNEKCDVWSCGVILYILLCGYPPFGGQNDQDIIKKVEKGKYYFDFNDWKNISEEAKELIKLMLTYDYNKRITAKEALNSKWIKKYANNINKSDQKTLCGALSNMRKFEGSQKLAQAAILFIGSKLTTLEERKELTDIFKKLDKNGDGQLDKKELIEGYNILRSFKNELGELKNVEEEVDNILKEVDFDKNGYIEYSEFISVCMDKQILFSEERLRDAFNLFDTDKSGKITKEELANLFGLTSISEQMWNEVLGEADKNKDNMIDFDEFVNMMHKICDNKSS

[2] = biological target: Plasmodium falciparum protein kinase 6 (PK6, PF3D7_1337100) (UniProt Q8IDW1); assay: PfPK6 kinase inhibitors, biochemical, TCAMS library (AID 1159586); conditions: recombinant PfPK6, Kinase-Glo ATP depletion luminescence
Chain of Plasmodium falciparum protein kinase 6 (PK6, PF3D7_1337100) (Q8IDW1 1-305): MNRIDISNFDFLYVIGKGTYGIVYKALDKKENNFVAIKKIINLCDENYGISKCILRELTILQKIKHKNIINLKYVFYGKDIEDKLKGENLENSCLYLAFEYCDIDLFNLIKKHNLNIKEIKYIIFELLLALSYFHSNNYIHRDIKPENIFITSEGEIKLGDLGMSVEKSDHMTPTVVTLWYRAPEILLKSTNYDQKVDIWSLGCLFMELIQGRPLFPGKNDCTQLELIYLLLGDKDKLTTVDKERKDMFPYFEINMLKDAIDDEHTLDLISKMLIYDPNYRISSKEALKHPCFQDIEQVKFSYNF

[3] = biological target: Protein kinase 7 (PK7), Plasmodium falciparum 3D7 (PF3D7_0213400) (UniProt Q7YTF7); assay: inhibition of Plasmodium PK7 catalytic activity – biochemical, TCAMS antimalarial set, Kinase-Glo luminescence (AID 1159587); conditions: recombinant PfPK7, Kinase-Glo ATP depletion luminescence
Chain of Protein kinase 7 (PK7), Plasmodium falciparum 3D7 (PF3D7_0213400) (Q7YTF7 1-343): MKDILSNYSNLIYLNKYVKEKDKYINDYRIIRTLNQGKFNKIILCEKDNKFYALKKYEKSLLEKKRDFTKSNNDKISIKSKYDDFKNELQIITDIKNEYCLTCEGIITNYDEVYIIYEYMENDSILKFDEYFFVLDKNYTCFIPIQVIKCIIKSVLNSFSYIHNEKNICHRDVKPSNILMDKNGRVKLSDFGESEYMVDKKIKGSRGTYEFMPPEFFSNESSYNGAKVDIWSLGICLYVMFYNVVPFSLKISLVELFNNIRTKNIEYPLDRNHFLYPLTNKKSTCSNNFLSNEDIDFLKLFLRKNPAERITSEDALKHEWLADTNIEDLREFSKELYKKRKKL

[4] = biological target: Calcium-dependent protein kinase 4 (Plasmodium falciparum (isolate 3D7)) (UniProt Q8IBS5); assay: PfCDPK4 kinase inhibitors, biochemical, TCAMS library (AID 1159588; cut-off not given, nearly all actives have IC50 up to about 0.91 µM); conditions: recombinant PfCDPK4, Kinase-Glo ATP depletion luminescence
Chain of Calcium-dependent protein kinase 4 (Plasmodium falciparum (isolate 3D7)) (Q8IBS5 whole entry, looked up): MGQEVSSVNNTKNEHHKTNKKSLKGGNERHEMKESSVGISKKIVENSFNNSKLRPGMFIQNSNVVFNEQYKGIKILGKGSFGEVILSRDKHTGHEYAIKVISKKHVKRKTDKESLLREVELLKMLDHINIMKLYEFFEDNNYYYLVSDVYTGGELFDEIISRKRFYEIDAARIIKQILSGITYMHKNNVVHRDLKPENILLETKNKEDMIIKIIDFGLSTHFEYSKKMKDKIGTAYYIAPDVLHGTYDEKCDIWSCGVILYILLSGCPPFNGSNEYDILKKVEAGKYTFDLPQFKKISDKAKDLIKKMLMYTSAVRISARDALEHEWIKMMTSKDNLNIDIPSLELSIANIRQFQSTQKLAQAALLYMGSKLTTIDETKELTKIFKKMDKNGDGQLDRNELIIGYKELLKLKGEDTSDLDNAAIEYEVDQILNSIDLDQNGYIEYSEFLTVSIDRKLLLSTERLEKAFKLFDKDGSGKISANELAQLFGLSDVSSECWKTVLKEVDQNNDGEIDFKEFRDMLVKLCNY

Measured: outcome

CN(C)c1cc(N/N=C/c2cc(Cl)ccc2O)nc(N(C)C)n1
inactive: [1] | [2] | [3] | [4]

O=C(N/N=C/c1nc2ccccc2[nH]1)c1cccc([N+](=O)[O-])c1
inactive: [1] | [2] | [3] | [4]

O/N=C1\CCc2cc(-c3nc(-c4cccc(OCCNCc5ccc(F)cc5)c4)[nH]c3-c3ccncc3)ccc21
inactive: [1] | [2] | [3] | [4]

CCCCCC(C)C(C)c1cc(O)c2c(c1)OC(C)(C)CC2c1cc[n+]([O-])cc1 (centres undefined)
inactive: [1] | [2] | [3] | [4]

Oc1cccc(-c2nc(-c3cccc(I)c3)c(-c3ccc(-c4[nH]c(-c5cccc(O)c5)nc4-c4cccc(I)c4)cc3)[nH]2)c1
inactive: [1] | [2] | [3] | [4]

NC(N)=N/N=C/c1c[nH]c2ccc(-c3ccccc3)cc12
inactive: [1] | [2] | [3] | [4]

CO[C@H](C)[C@H](NC(=O)[C@@H](CC(C)C)[C@H](CCC(F)(F)F)N(O)C=O)C(=O)Nc1nccs1
inactive: [1] | [2] | [3] | [4]

O=C(N/C=N/c1cc([N+](=O)[O-])c(-c2ccncc2)n1-c1ccccc1)c1cccc(O)c1
inactive: [1] | [2] | [3] | [4]

COc1cc(-c2nc(-c3ccc4c(c3)CC/C4=N\O)c(-c3ccncc3)[nH]2)ccc1OCCN1CCCCC1
inactive: [1] | [2] | [3] | [4]

CCN(CC)CCCN=c1ccn(O)c2cc3ccccc3cc12
inactive: [1] | [2] | [3] | [4]

Nc1c2c(nc3ccccc13)/C(=C/c1ccc(O)cc1)CCC2
inactive: [1] | [2] | [3] | [4]

O/N=C1\CCc2cc(-c3nc(-c4ccc(OCCN5CCCCC5)cc4)[nH]c3-c3ccncc3)ccc21
inactive: [1] | [2] | [3] | [4]

COc1ccc2nc(C)cc(N/N=C/c3cc(C)ccc3O)c2c1
inactive: [1] | [2] | [3] | [4]

CCC[C@@H]([C@H](CC(C)C)C(=O)N[C@@H](CCCN=C(N)NS(C)(=O)=O)C(=O)Nc1nccs1)N(O)C=O
inactive: [1] | [2] | [3] | [4]

c1cc2nc(CCCCc3nc4ccc(C5=N[C@@H]6CCCC[C@@H]6N5)cc4[nH]3)[nH]c2cc1C1=N[C@@H]2CCCC[C@@H]2N1
inactive: [1] | [2] | [3] | [4]

COc1ccc(Nc2nc(N/N=C/c3ccc(O)cc3)nc(Nc3ccc([N+](=O)[O-])cc3)n2)cc1
inactive: [1] | [2] | [3] | [4]

Nc1cc(/C=C/c2ccc(O)cc2)nc2ccccc12
inactive: [1] | [2] | [3] | [4]

COc1ccc(Nc2nc(N/N=C/c3cc(Br)ccc3O)nc(Nc3ccc([N+](=O)[O-])cc3)n2)cc1
inactive: [1] | [2] | [3] | [4]

COc1cc(-c2nc(-c3ccc4c(c3)CC/C4=N\O)c(-c3ccncc3)[nH]2)ccc1OCCN1CCN(C)CC1
inactive: [1] | [2] | [3] | [4]

COc1ccc2nc(/N=C(\N)NC(=O)Nc3ccccc3)nc(C)c2c1
inactive: [1] | [2] | [3] | [4]

CCOc1cc(/C=C/c2nc3ccccc3c(=O)[nH]2)cc(Cl)c1O
inactive: [1] | [2] | [3] | [4]

COc1cc(/C=N/Nc2ccnc3cc(Cl)ccc23)ccc1O
inactive: [1] | [2] | [3] | [4]

O=[N+]([O-])c1ccc(/C=N/O)nc1
inactive: [1] | [2] | [3] | [4]

Oc1ccc2ccccc2c1/C=N/Nc1nc(Nc2ccccc2)nc(Nc2ccccc2)n1
inactive: [1] | [2] | [3] | [4]

O=C(O)CCSSc1cccc[n+]1[O-]
inactive: [1] | [2] | [3] | [4]

CC1CCC(C[C@H](C(=O)N[C@@H](CCC(=O)N2CCCCC2)C(=O)Nc2nccs2)[C@H](C(C)C)N(O)C=O)CC1 (some centres undefined)
inactive: [1] | [2] | [3] | [4]

Cc1cccc2[nH]c(-c3cccc(-c4ccc(NC(=O)Cc5ccc[n+]([O-])c5)cc4)c3)nc12
inactive: [1] | [2] | [3] | [4]

CCC[C@H](C(=O)NCCc1cccc(OC)c1)N1C(=O)c2c(ccc(OC)c2OC)C1C(=O)Nc1c(C)cccc1C (some centres undefined)
inactive: [1] | [2] | [3] | [4]

c1cc2nc(CCCCCc3nc4ccc(C5=N[C@H]6CCCC[C@H]6N5)cc4[nH]3)[nH]c2cc1C1=N[C@H]2CCCC[C@H]2N1
inactive: [1] | [2] | [3] | [4]

O=C(Cc1ccc[n+]([O-])c1)Nc1cccc(-c2cccc(-c3nc4ccc(C(F)(F)F)cc4[nH]3)c2)c1
inactive: [1] | [2] | [3] | [4]

C=CC[C@@H](C[C@H](O)[C@H](Cc1ccccc1)NC(=O)c1ccc(-c2cccnn2)cc1)C(=O)NC1CCCCC1
inactive: [1] | [2] | [3] | [4]

O=C1C=CC(=C2NC(c3ccccc3)=C(c3ccc4oc5ccc(C6=C(c7ccccc7)NC(=C7C=CC(=O)C=C7)N6)cc5c4c3)N2)C=C1
inactive: [1] | [2] | [3] | [4]

CC(C)C[C@H](C(=O)N[C@H](C(=O)Nc1nccs1)C(C)(C)C)[C@H](CCC(F)(F)F)N(O)C=O
inactive: [1] | [2] | [3] | [4]

C/C(=N\NC(N)=O)C1=C(O)C(c2ccccc2)N(C2CCCCC2)C1=O (centres undefined)
inactive: [1] | [2] | [3] | [4]

COc1ccc(N=[N+]([O-])c2ccccc2[N+]([O-])=Nc2ccc(OC)cc2)cc1
inactive: [1] | [2] | [3] | [4]

CCC[C@@H]([C@H](CC1CCCCC1)C(=O)N[C@H](C(=O)Nc1ccccn1)[C@H](C)CC)N(O)C=O
inactive: [1] | [2] | [3] | [4]
